The values that follow come from PubChem BioAssay (NCATS).

Records with an inconclusive call do not appear. Where a call stands in place of a potency, no number is given. Activity calls are given as the source filed them. Calls come from the whole dose curve; as a rule, active = well fitted inhibition curve with a large enough effect; inconclusive = small, poorly fitted or top-dose-only effect; inactive = no such curve, though single readings can be large or run the other way.

This experiment addresses Retinaldehyde dehydrogenase 3 (Homo sapiens) (UniProt P47895). The experiment in a line: qHTS for Inhibitors of the Aldehyde Dehydrogenase Family (ALDH1A3) Primary screen (AID 2061315). The following applies: ALDH inhibition qHTS; series mostly up to 56 µM.
`O=[S+]([O-])(c1c(F)cccc1F)N1CCN([S+](=O)([O-])c2csc3ccccc23)CC1`: the Potency entry is “inactive”. As to `CCNC(=O)c1ccc(-c2ccc3ncnc(NCCc4cnc[nH]4)c3c2)o1`, the Potency entry is “inactive”. As to `COc1ccc(C2=Nn3c(nnc3-c3ccccc3OC)SC2)cc1OCC1CC1`, the Potency result was “inactive”.

In the case of `Fc1ccc(Nc2nc(-c3ccnc(C(F)(F)F)c3)nc3ccccc23)cc1F`, the Potency result was “inactive”. On to `O=C1CCCC2=C1C(c1c(Cl)cccc1Cl)N=C(Nc1nc3ccccc3o1)N2` (stereo not given), for which the Potency result is “inactive”. The same measure for `Cc1ccc(-c2cc(C(=O)Nc3cccc(Cl)c3)c3ccccc3n2)cc1C`: “inactive”; for `Cc1ccc(S(=O)(=O)Nc2cc(C)ccc2C(=O)Nc2nc(-c3ccccc3)cs2)cc1`: “inactive”; for `c1ccc(OCc2nnc3ccc(-c4ccccc4)nn23)cc1`: “inactive”. Then `CNC(=O)c1cnn2c(C)cc(C)nc12`, with “inactive”. The same measure for `CC(C)CN1CC2=C(C1=O)C(c1ccccc1Cl)N=C(Nc1nc3ccccc3o1)N2` (stereo not given): “inactive”. As to `Cc1ccc(S(=O)(=O)Nc2ccc(C(=O)Nc3nc(-c4ccccc4)cs3)c(Cl)c2)cc1`, the Potency entry is “inactive”. As to `Cc1ccc(OCCn2c(CCNC(=O)c3ccc[nH]3)nc3ccccc32)cc1`, the Potency result is “inactive”.

With `COC(=O)c1ccc(O)c2ncc(N(C)C)cc12`, the Potency result is “inactive”. Then `Cc1cc2c(s1)c1cnn(Cc3ccccc3)c(=O)c1n2C`, with “inactive”. Then `Fc1cc(Nc2nc(-c3ccncc3)nc3ccccc23)ccc1-c1ccnc(C(F)(F)F)c1`, with “inactive”; and `C[C@@H]1CN(S(=O)(=O)c2c(F)cccc2F)CCN1S(=O)(=O)c1ccc2c(c1)OCCO2`, with “inactive”. As for `COc1ccc(OC)c(-c2nnc3n2N=C(c2ccc(OC)c(OC)c2)CS3)c1`, the Potency entry was “inactive”. The same measure for `Cc1ccc(S(=O)(=O)Nc2cc(Cl)cc(C(=O)Nc3nc(-c4ccccc4)cs3)c2)cc1`: “inactive”. Then `CC(C)c1ccccc1-c1nc(NCc2ccc(-c3cccnc3)cc2)c2occc2n1`, with “inactive”. The same measure for `C/C=C(\C)C(=O)OC1C[C@@]2(COC(C)=O)O[C@H]2/C=C\[C@@]2(C)O[C@@H]2[C@H]2OC(=O)C(COC(C)=O)=C12` (stereo not given in full): “inactive”; for `O=C(Nc1ncc(Cc2ccc(C(F)(F)F)cc2)s1)c1ccco1`: “inactive”; for `Cn1nnnc1Sc1ncnc2scc(-c3cccc(C#N)c3)c12`: “inactive”. Regarding `Cc1cc(C)nc(NC(=S)N2CCN(c3cccc(S(C)=O)c3)CC2)c1` (stereo not given), the Potency entry is “inactive”.

Turning to `CC(=O)c1ccc(N2CCN(S(=O)(=O)c3ccc4[nH]c(=O)oc4c3)CC2)cc1`, the Potency result was “inactive”. The same measure for `COc1ccc(C2Nc3ccccc3C(=O)N2Cc2ccccc2)cc1Oc1ccc(NC(C)=O)cc1` (stereo not given): “inactive”. The same measure for `Oc1cccc(C2NC(=S)Nc3cccc(F)c32)c1` (stereo not given): “inactive”; for `CC1(C)CC[C@]2(C(=O)O)CC[C@]3(C)C(=CCC4[C@@]5(C)C[C@@H](O)[C@H](O)[C@@](C)(CO)C5CC[C@]43C)C2C1` (stereo not given in full): “inactive”. As for `Cc1nc(CN=C2NC3=C(C(=O)CCC3)C(c3[nH]ncc3Cl)N2)cs1` (stereo not given), the Potency result was “inactive”. For the molecule `O=C(Nc1ccccn1)c1sc2ccccc2c1Cl`, the Potency result was “inactive”.

In the case of `COc1cccc(CCN2C(=O)c3ccccc3NC2c2ccc(OC)c(COc3c(C)cc(NC(C)=O)cc3C)c2)c1` (stereo not given), the Potency result is “inactive”. Then `Oc1ccc(CNc2ccc3ccccc3n2)c2cccnc12`, with “inactive”; and `COc1ccc(OC)c(NC(=O)C(OC(=O)CNC(=O)c2ccccc2)c2ccccc2)c1` (stereo not given), with “inactive”. In the case of `COc1cc(OC)cc(C2=Nn3c(nnc3-c3ccccc3OC)SC2)c1`, the Potency result was “inactive”. For the molecule `FC(F)(F)c1ccccc1-c1nc(NCc2ccc(Br)cc2)c2ccccc2n1`, the Potency entry is “inactive”. For `COC(=O)Nc1sc2c(c1-c1nc3ccccc3s1)CCNC2`, the Potency result was “inactive”. Take `Cc1ccc(NC(=O)c2ccc(-c3nc4ccccc4[nH]3)cc2)cc1Br`: the Potency entry is “inactive”. As for `CS(=O)(=O)c1ccc(C(=O)OCC(=O)N2CCC(Cc3ccccc3)CC2)cc1[N+](=O)[O-]`, the Potency entry was “inactive”. Take `CCSC1=NS(=O)(=O)c2ccccc21`: the Potency result is “inactive”. As for `COCCNc1nc(C)nc2c1nc(-c1ccccc1)n2CCN1CCCC1`, the Potency result is “inactive”.

Consider `COc1ccc([S+](=O)([O-])Nc2ccc(-c3nc4ccccc4[nH]3)cc2)cc1OC`, for which the Potency entry is “inactive”.
